Test results as given in a collection of fitness landscapes (doi:10.1126/science.1257360).
In all, about 140,000 sequences were measured (“enrichment ratio after two sorts for PhoP signalling”: median about 0, highest 2% from about 11 on). Shown is part of a subset that was picked to be rich in the highest values.

B1: PhoQ; a variant is named by its letters at X, in order, P23837 (parent)
chain: MKKLLRLFFPLSLRVRFLLATAAVVLVLSLAYGMVALIGYSVSFDKTTFRLLRGESNLFYTLAKWENNKLHVELPENIDKQSPTMTLIYDENGQLLWAQRDVPWLMKMIQPDWLKSNGFHEIEADVNDTSLLLSGDHSIQQQLQEVREDDDDAEMTHSVAVNVYPATSRMPKLTIVVVDTIPVELKSSYMVWSWFIYVLSANLLLVIPLLWVAAWWSLRPIEALAKEVRELEEHNRELLNPATTRELTSLVRNLNRLLKSERERYDKYRTTLTDLTHSLKTPLXXLQXXLRSLRSEKMSVSDAEPVMLEQISRISQQIGYYLHRASMRGGTLLSRELHPVAPLLDNLTSALNKVYQRKGVNISLDISPEISFVGEQNDFVEVMGNVLDNACKYCLEFVEISARQTDEHLYIVVEDDGPGIPLSKREVIFDRGQRVDTLRPGQGVGLAVAREITEQYEGKIVAGESMLGGARMEVIFGRQHSAPKDE

Variants of: B1
Assay: enrichment ratio after two sorts for PhoP signalling (ratio (wild type AVST 3.29)); higher = more functional
Settings: with PhoP (E. coli)

| Variant | enrichment ratio |
| --- | --- |
| YKSC | ≤ 0.25 |
| GCVC | ≤ 0.25 |
| HYNH | ≤ 0.25 |
| QPWG | ≤ 0.25 |
| QEDH | ≤ 0.25 |
| QSWG | 18 |
| QSDK | ≤ 0.25 |
| QSDS | 20.8 |
| QSDH | 18.9 |
| QRWG | ≤ 0.25 |
| QADS | 3.89 |
| KADY | ≤ 0.25 |
| QADY | 11.7 |
| KSDH | ≤ 0.25 |
| QSDA | 7.1 |
| QIRT | ≤ 0.25 |
| QYHW | ≤ 0.25 |
| CPHF | ≤ 0.25 |
| NKSG | ≤ 0.25 |
| VAGL | 1.62 |
| RRLA | ≤ 0.25 |
| KSHI | ≤ 0.25 |
| QSAM | 14.5 |
| QEAM | ≤ 0.25 |

| Variant | enrichment ratio |
| --- | --- |
| QSDI | 14.8 |
| QPDI | ≤ 0.25 |
| KNHV | ≤ 0.25 |
| KSDI | ≤ 0.25 |
| QSGV | 3.83 |
| QSHI | 15.9 |
| QAAM | ≤ 0.25 |
| QSHV | 11.3 |
| QSHF | 9.45 |
| SNHK | ≤ 0.25 |
| ELHR | ≤ 0.25 |
| RESM | ≤ 0.25 |
| NKRK | ≤ 0.25 |
| MWRP | ≤ 0.25 |
| GFQI | ≤ 0.25 |
| NFAP | ≤ 0.25 |
| QSRM | ≤ 0.25 |
| QSCK | ≤ 0.25 |
| QRWA | ≤ 0.25 |
| QSWM | 11.9 |
| QSWA | 14.9 |
| QSLA | ≤ 0.25 |
| QSPM | ≤ 0.25 |
| QPWA | ≤ 0.25 |

| Variant | enrichment ratio |
| --- | --- |
| QSGM | 21.6 |
| QSWI | 21.7 |
| QSGD | ≤ 0.25 |
| QSTH | ≤ 0.25 |
| WMFH | ≤ 0.25 |
| WHID | ≤ 0.25 |
| WSCR | ≤ 0.25 |
| TVMI | 1.87 |
| WGFP | ≤ 0.25 |
| HKEM | ≤ 0.25 |
| ESDT | ≤ 0.25 |
| KSNM | ≤ 0.25 |
| QYWI | ≤ 0.25 |
| QSNM | 13.1 |
| QSHQ | 22.4 |
| QSDY | 14.5 |
| QYWG | 16.3 |
| QSWY | 7.32 |
| QENM | ≤ 0.25 |
| QSHP | ≤ 0.25 |
| KSDY | ≤ 0.25 |
| QYMG | ≤ 0.25 |
| QSTD | ≤ 0.25 |
| HQNG | ≤ 0.25 |

| Variant | enrichment ratio |
| --- | --- |
| FDDI | ≤ 0.25 |
| SMYF | ≤ 0.25 |
| YYYI | ≤ 0.25 |
| FAGN | ≤ 0.25 |
| ICGK | ≤ 0.25 |
| IRTW | ≤ 0.25 |
| QGDM | 27.5 |
| QRWD | ≤ 0.25 |
| QLHC | 21.3 |
| QPWD | ≤ 0.25 |
| KSDM | ≤ 0.25 |
| QRHC | ≤ 0.25 |
| QVHC | ≤ 0.25 |
| QSDM | 13.7 |
| QPDM | ≤ 0.25 |
| QGGM | 4.35 |
| FFDM | ≤ 0.25 |
| QSWD | 22.4 |
| WGMH | ≤ 0.25 |
| ANRC | ≤ 0.25 |
| KGAG | ≤ 0.25 |
| TIPQ | ≤ 0.25 |
| PTHR | ≤ 0.25 |
| TGAL | 15.9 |

| Variant | enrichment ratio |
| --- | --- |
| MEAL | 8.16 |
| RGAL | 0.701 |
| MGAL | 15.5 |
| TAAL | 11.4 |
| KAAL | 1.81 |
| NGAL | ≤ 0.25 |
| QRAL | ≤ 0.25 |
| NEAL | ≤ 0.25 |
| NAAL | ≤ 0.25 |
| GGAL | 4.27 |
| TEAL | 14.7 |
| EAAP | ≤ 0.25 |
| LSEF | ≤ 0.25 |
| DGFG | ≤ 0.25 |
| EQRH | ≤ 0.25 |
| KHEV | ≤ 0.25 |
| INFP | ≤ 0.25 |
| TDLE | ≤ 0.25 |
| NRFY | ≤ 0.25 |
| VSYR | ≤ 0.25 |
| PTNE | ≤ 0.25 |
| FSIC | ≤ 0.25 |
| PHTQ | ≤ 0.25 |
| QAAL | 3.3 |

| Variant | enrichment ratio |
| --- | --- |
| QGAL | 15.6 |
| FFAL | ≤ 0.25 |
| LMWN | ≤ 0.25 |
| HINH | ≤ 0.25 |
| KPLN | ≤ 0.25 |
| FSLS | 9.54 |
| TSLN | 16.9 |
| KSLS | ≤ 0.25 |
| KSLN | ≤ 0.25 |
| KSLT | ≤ 0.25 |
| TSLS | 15.9 |
| TSLA | 16.6 |
| FSLT | 7.83 |
| TSWI | 3.63 |
| NSLN | ≤ 0.25 |
| TSLT | 13.3 |
| KSLA | ≤ 0.25 |
| YNRN | ≤ 0.25 |
| VLSY | 0.334 |
| DDLI | ≤ 0.25 |
| ARIV | ≤ 0.25 |
| HMEL | ≤ 0.25 |
| PRTC | ≤ 0.25 |
| INYQ | ≤ 0.25 |

| Variant | enrichment ratio |
| --- | --- |
| ICWY | ≤ 0.25 |
| RSTG | ≤ 0.25 |
| YLPW | ≤ 0.25 |
| WEVD | ≤ 0.25 |
| ANLP | ≤ 0.25 |
| GSFM | ≤ 0.25 |
| GNLF | 6.83 |
| GSLM | 20.9 |
| TPLF | ≤ 0.25 |
| GSLF | 11.4 |
| GSGM | 8.45 |
| KGAD | ≤ 0.25 |
| MQRI | ≤ 0.25 |
| EYAR | ≤ 0.25 |
| AIYG | 0.334 |
| AEMG | 14.3 |
| AEMS | 31 |
| AEEG | ≤ 0.25 |
| AEYG | 36.3 |
| AEMT | 5.41 |
| AEGG | ≤ 0.25 |
| AEHG | ≤ 0.25 |
| AEIG | 21.9 |
| ADYG | ≤ 0.25 |

| Variant | enrichment ratio |
| --- | --- |
| AEMF | ≤ 0.25 |
| QPAL | ≤ 0.25 |
| QTTM | ≤ 0.25 |
| SAVI | 3.04 |
| NWIW | ≤ 0.25 |
| RGNN | ≤ 0.25 |
| GTDL | ≤ 0.25 |
| AEGA | 11 |
| AEMA | 25.6 |
| AGMA | 5.7 |
| IMTE | ≤ 0.25 |
| PMNV | ≤ 0.25 |
| YHPY | ≤ 0.25 |
| TNGH | 7.13 |
| QASI | 12.8 |
| TASI | 12.5 |
| TATC | 7.1 |
| TASK | 0.795 |
| TASS | 13.4 |
| KASS | 1.62 |
| TATH | 3.27 |
| KASI | ≤ 0.25 |
| QRSI | ≤ 0.25 |
| NASI | ≤ 0.25 |

| Variant | enrichment ratio |
| --- | --- |
| NASS | ≤ 0.25 |
| TATS | 19.8 |
| MVMH | ≤ 0.25 |
| DHNH | ≤ 0.25 |
| KATG | ≤ 0.25 |
| TATG | 18 |
| NASC | ≤ 0.25 |
| TASC | 12.7 |
| KASC | ≤ 0.25 |
| NATG | ≤ 0.25 |
| FSNY | ≤ 0.25 |
| TWVT | ≤ 0.25 |
| GTIG | 1.96 |
| GCCI | 5.84 |
| GCMG | 16.9 |
| GCGG | ≤ 0.25 |
| GCIG | 12.8 |
| QCCG | ≤ 0.25 |
| GCCG | 18.1 |
| GNIG | 1.98 |
| GQIG | 23.8 |
| GCVG | ≤ 0.25 |
| GQIV | 0.651 |
| GYIG | ≤ 0.25 |

| Variant | enrichment ratio |
| --- | --- |
| LGAY | ≤ 0.25 |
| SVEV | ≤ 0.25 |
| YSQV | ≤ 0.25 |
| KMDL | ≤ 0.25 |
| NRSD | ≤ 0.25 |
| TNRT | ≤ 0.25 |
| FPTD | ≤ 0.25 |
| IEAY | ≤ 0.25 |
| HKTL | ≤ 0.25 |
| MKTL | ≤ 0.25 |
| AMTL | 4.39 |
| TKTL | 16 |
| AETL | 15.1 |
| AVWL | ≤ 0.25 |
| AITL | 24.3 |
| AVEL | ≤ 0.25 |
| AHTL | 6.56 |
| AVTL | 12.5 |
| MHYL | ≤ 0.25 |
| ALHS | ≤ 0.25 |
| THYA | ≤ 0.25 |
| TPED | ≤ 0.25 |
| WDQY | ≤ 0.25 |
| IFCF | ≤ 0.25 |

| Variant | enrichment ratio |
| --- | --- |
| AKTL | 12.5 |
| AWTL | ≤ 0.25 |
| ASTL | 20.2 |
| KKTL | ≤ 0.25 |
| ASEL | 3.67 |
| KLTL | ≤ 0.25 |
| ALTL | 15.2 |
| ADTL | ≤ 0.25 |
| ANTL | 12.9 |
| LLTL | ≤ 0.25 |
| VRTL | ≤ 0.25 |
| LLVY | ≤ 0.25 |
| YYRY | ≤ 0.25 |
| RSKL | ≤ 0.25 |
| EIAA | ≤ 0.25 |
| SNVV | 7.87 |
| ACTK | 4.69 |
| ACTL | 15.2 |
| AGAW | ≤ 0.25 |
| PHQA | ≤ 0.25 |
| GVCG | 12.7 |
| GNCW | ≤ 0.25 |
| GQWG | ≤ 0.25 |
| GTCG | 7.53 |

| Variant | enrichment ratio |
| --- | --- |
| GQCS | 4.33 |
| NVCW | ≤ 0.25 |
| PNCG | ≤ 0.25 |
| GQCI | 2.43 |
| GVCW | 11.5 |
| PWCG | ≤ 0.25 |
| GQCE | 21.9 |
| GQCG | 16.6 |
| TNLK | ≤ 0.25 |
| EITI | ≤ 0.25 |
| RPCA | ≤ 0.25 |
| WVGL | ≤ 0.25 |
| NTRE | ≤ 0.25 |
| RRCS | ≤ 0.25 |
| NLFK | ≤ 0.25 |
| SDVW | ≤ 0.25 |
| PHGP | ≤ 0.25 |
| FFGC | ≤ 0.25 |
| TMNC | 15.3 |
| KMNC | ≤ 0.25 |
| TMGC | 11.3 |
| QPGC | ≤ 0.25 |
| DMNC | ≤ 0.25 |
| NHGC | ≤ 0.25 |

| Variant | enrichment ratio |
| --- | --- |
| KCGC | ≤ 0.25 |
| TMPC | ≤ 0.25 |
| QGGC | 19.5 |
| TMTC | 13.5 |
| TMNK | ≤ 0.25 |
| EFVE | ≤ 0.25 |
| GASP | ≤ 0.25 |
| HAHN | ≤ 0.25 |
| NMLC | ≤ 0.25 |
| GMGC | ≤ 0.25 |
| TCGC | 23.2 |
| VEGC | ≤ 0.25 |
| MIGC | 41.4 |
| TMGQ | 5.04 |
| TMLC | 13.8 |
| TMGA | 17.5 |
| DMLC | ≤ 0.25 |
| TMPP | ≤ 0.25 |
| MITC | ≤ 0.25 |
| MEGC | ≤ 0.25 |
